Only some compounds are listed: those with a hit (about 1.7% of all), similar ones and a draw of the others.
p53ts 32C kill = kills p53ts cells at the permissive temperature; H1299-p53A138V at 32C, ATP luminescence viability, 24 h; Potency, µM (titrated, usually from 46.1 µM), without a hit: at the top dose activity change, negative = cytotoxicity, hits mostly cytotoxic; 0.93% of 130,000 active; AID 924;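 further: 0% = DMSO and -100% = full killing by reference compound; nearly all actives have a fitted effect of over 55% in size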
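H1299-p53 A138V cells (temperature-sensitive p53) exposed 24 h to up to 46 uM compound at 32C, where p53 is wild-type in conformation. Viability read as ATP luminescence and normalised to DMSO and 100 uM tamoxifen. AC50 fitted with the Hill equation.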
p53ts 39C tox = cytotoxicity in p53ts cells at nonpermissive temperature; H1299-p53A138V viability at 39C, ATP luminescence, 24 h; Potency, µM (doses to about 46.1 µM), inactives show top-dose activity change, negative = cell killing, usual class: cytotoxic; 1.5% of 130,000 active; AID 902; further: on the % scale 0 is the no-effect control and ±100 the full control effect; nearly all actives have a fitted effect of over 55% in size
Peg3 imprint = genomic imprint erasure induction; mouse ES Peg3-LacZ reporter, beta-gal luminescence, 40 h; Potency, µM (doses to about 60.7 µM), without a hit: at the highest dose activity change, positive = activation, actives largely listed as activators; 0.02% of 110,000 active; AID 1948
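Imprint erasure is scored as LacZ activity from the silenced maternal Peg3 allele in feeder-free female ES cells cultured 40 h with LIF. Luminescence is normalized to in-plate negative controls and fitted to the Hill equation.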
IkB sig inh = IkB pathway inhibition in ABC-DLBCL cells; ABC-DLBCL IkBa-CBG/CBR dual luciferase ratio, 4 h; response scale: scaled: untreated 0%, proteasome inhibitor 100%; Potency, µM (doses to about 57.1 µM), without a hit: top-dose IkBa stabilization activation; 0.04% of 110,000 active; AID 445; active means well fitted curve in the direction sought with a large enough effect in the signal ratio, not every such curve was filed as active; inconclusive means small, poorly fitted or top-dose-only effect, or a change in a side signal; the % refers to the signal ratio;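 further: the direction sought is a rising ratio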
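Luminescence ratio of IκBα-fused green versus native red beetle luciferase in OCI-Ly3 cells, 4 h post-doxycycline with compound; red signal alone, scaled from basal (0%) to zero light (-100%), flagged nonspecific or cytotoxic effects.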
An asterisk follows results filed as active; ? = inconclusive; / = no result given; [ ] = remark or other dose. Unless noted, the call rests on the fitted dose curve; in most records, active means well fitted curve in the direction sought with a large enough effect; inconclusive means small, poorly fitted or top-dose-only effect, or another doubt; inactive means no such curve, though single readings can be large; an effect the other way counts as inactive or inconclusive. Potency means the concentration at half of the fitted maximal effect.

SMILES	p53ts 32C kill	p53ts 39C tox	Peg3 imprint	IkB sig inh
CCCCC(CC)COCCCN (centres undefined)	6.0%[1.84 µM]	-5.3%	-9.1%	-1.6%
COc1ccc(Nc2ncc(C(=O)Nc3ccc(F)cc3F)c3ccccc23)cc1	7.0%	-0.2%	-5.2%[10.9 µM]	?
CCCCN(CCCNC(=O)c1cc(Nc2ccc(OC)cc2)nc2ccccc12)Cc1ccccc1	-8.4%	-25.8%	-10.5%[10.9 µM]	-2.2%
COc1ccccc1N1CCN(c2nc(-c3ccccc3)cc(C(F)(F)F)n2)CC1	-3.9%	18.4%	-8.1%	0.1%
CCCCN(CC)C(=O)Nc1ccc2c(c1)N(C)C(=O)c1ccccc1S2	0.2%	25.1µM*	-11.1%[10.9 µM]	?
CC(C)c1c(O)ccc2c1CCC1[C@@](C)(CO)CCC[C@@]21C (some centres undefined)	8.9%	6.0%	-31.6%	/
CCOc1ccc2nc(C)cc(Nc3ccccc3OCC)c2c1	-29.7%	7.94µM*	-18.0%[10.9 µM]	0.3%
COc1ccc(CNCCC(c2ccccc2)c2ccc3c(c2)OCO3)cc1 (centres undefined)	?	15.8µM*	-17.6%[10.9 µM]	?
CCOC(=O)c1oc2c(c1C)-c1nn(Cc3ccc(Cl)cc3)cc1CC2	3.2%	-16.0%	-8.5%[10.9 µM]	?
Cc1nn(-c2nc3ccccc3s2)c(C)c1Oc1ccccc1O	12.6µM*	?	-18.7%	?
CN(C)c1ccc(-c2cc(NCc3cccnc3)ncn2)cc1	?	7.94µM*	-41.2%	-0.2%[11.4 µM]
CCCCCOc1ccccc1CN1C(=O)C(=O)c2cc(C)ccc21	1.4%	12.6µM*	16.6%[10.9 µM]	0.0%
CCc1ccc2c(c1)c(=O)c(C(=O)c1ccccc1)cn2CC(=O)Nc1ccc(C)c(Cl)c1	-22.5%	15.8µM*	-28.1%[10.9 µM]	?
OC(CNCc1ccco1)Cn1c2ccccc2c2ccccc21 (centres undefined)	?	12.6µM*	-15.8%	?
O=C(NC1=NCCS1)C1COc2ccccc2O1 (centres undefined)	12.6µM*	12.6µM*	-90.3%	?
Cc1cccc(/C=C(\c2nc3ccccc3[nH]2)S(=O)(=O)c2ccccc2)c1	4.47µM*	4.47µM*	/	/
COc1ccccc1Nc1nn2c(=O)c3ccc(C(=O)NCc4ccc(F)cc4)cc3nc2s1	3.16µM*	3.16µM*	-36.4%[10.9 µM]	-0.6%
C=C1C(CCl)(CCl)C2(Cl)C(Cl)C(Cl)C1(Cl)C2(Cl)Cl (centres undefined)	9.9%[1.84 µM]	13.9%	-20.9%	7.0%
O=C(/C=C/Nc1ccccc1Br)c1ccccn1	0.794µM*	1.26µM*	-93.9%	?
CCCCN(C)S(=O)(=O)c1ccc(C(=O)Nc2nnc(-c3cccs3)o2)cc1	-23.9%	7.94µM*	-45.5%	?
Cc1ccc(C)n1-c1nnc(N2CCCC(C(=O)NCc3cccc(Cl)c3)C2)s1 (centres undefined)	0.2%	-14.2%	-14.7%[10.9 µM]	?
O=C(O)c1nnsc1COCc1ccccc1	-2.4%[9.22 µM]	8.3%[9.22 µM]	-3.4%[10.9 µM]	0.6%[11.4 µM]
COc1ccc(Nc2nc(Nc3ccc(OC)cc3OC)nc(N3CCOCC3)n2)c(OC)c1	-2.5%	-6.3%	22.0%[10.9 µM]	-0.3%
O=c1cc(-c2ccccc2O)oc2c(O)c(O)ccc12	-11.0%	-16.2%	2.4%	4.5%[11.4 µM]
Cc1ccc2c(c1[N+](=O)[O-])C(=O)c1ccccc1C2=O	9.9%[1.84 µM]	-19.5%	14.3%	-3.7%
SMILES	p53ts 32C kill	p53ts 39C tox	Peg3 imprint	IkB sig inh
COc1cc(NS(=O)(=O)c2cc(Br)cc3c2N(C(=O)C2CC2)CC3)cc(OC)c1	10µM*	12.6µM*	-24.4%[10.9 µM]	1.3%
O=c1cc(-c2ccc(O)c(O)c2)oc2ccccc12	-1.1%	8.6%	-49.4%	/
Cc1ccnc(N(C(=O)c2cccs2)C(=O)c2cccs2)c1	?	12.6µM*	-89.4%	0.8%
COc1ccccc1-c1nnc(NC(=O)c2ccc(S(=O)(=O)N(C)C)cc2)o1	-29.9%	?	-24.5%	6.2%
C=CCNc1nc2c(c(=O)[nH]c(=O)n2C)n1Cc1cccc(C)c1	6.31µM*	7.94µM*	-26.3%	2.8%
O=C(Nc1cccc(C(=O)N2CCCCC2)c1)c1nsc2ccccc12	15.8µM*	10µM*	-8.2%[10.9 µM]	1.3%
O=c1cc(-c2ccc(O)c(O)c2)oc2cc(O[C@@H]3O[C@@H](CO)[C@@H](O)[C@@H](O)[C@H]3O)cc(O)c12	/	/	/	0.9%[11.4 µM]
COc1ccc(NC(=O)c2c(C)oc3ccc(O)c(CN4CCCCCC4)c23)cc1Cl	-13.6%	12.6µM*	-10.3%[10.9 µM]	?
CC(=O)Oc1ccc2c(c1C(C)C)CCC1C(C)(C)CCC[C@@]21C (some centres undefined)	?	12.6µM*	-20.2%	/
COc1cc(/C=C\C(=O)N2CCC=CC2=O)cc(OC)c1OC	6.31µM*	6.31µM*	-35.3%[16.8 µM]	?
CSc1nn(Cc2cccc(Cl)c2)c(N(C(C)=O)C(C)=O)c1S(=O)(=O)c1ccccc1	9.5%	20µM*	12.8%[10.9 µM]	-7.5%
CCOC(=O)Cn1c(=O)oc2cc(S(=O)(=O)N3CCN(c4cccc(C)c4C)CC3)ccc21	4.2%	-28.9%	9.4%[10.9 µM]	?
CCc1ccc(S(=O)(=O)c2nnn3c2nc(Nc2ccc(NC(C)=O)cc2)c2sccc23)cc1	?	12.6µM*	-5.2%[10.9 µM]	-1.9%
CCCC(c1nnnn1Cc1cccs1)N1CCN(C2CCCC2)CC1 (centres undefined)	-5.5%	15.1%	-14.4%	-0.2%
CCC(Sc1nnc(-c2ccc(OC)c(OC)c2)c(-c2ccc(OC)c(OC)c2)n1)C(=O)NC1CCCC1 (centres undefined)	-6.8%	?	?	0.1%
CN(C(=O)c1ccncc1)c1nnc(-c2ccccn2)s1	-5.3%	-10.8%	-34.0%	-2.9%
CCCCN(C)c1ncnc2c1cnn2-c1cccc(Cl)c1	?	15.8µM*	-14.3%[10.9 µM]	1.8%
COc1ccccc1N1CCN(CC(O)COc2ccc(C)cc2C(C)(C)C)CC1 (centres undefined)	-24.5%	25.1µM*	-13.2%[10.9 µM]	?
FC(F)(F)c1cccc(Nc2nc3nonc3nc2Nc2ccc(Cl)cc2)c1	?	15.8µM*	-25.9%[10.9 µM]	?
COc1ccc(/C=C/C(=O)Nc2ccccc2C(=O)O)cc1OC	?	12.6µM*	-58.7%	/
CCOc1ccc(/C=C/C(=O)c2cccs2)cc1	25.1µM*	-12.2%	-45.1%	/
COc1cccc(N2CC(NC(=O)Cc3cccs3)CC2=O)c1 (centres undefined)	4.6%	2.3%	?	3.6%
CCCCS(=O)(=O)/C=C\C=C/S(=O)(=O)CCCC	20µM*	?	-50.8%	?
COc1cc(OC)cc(C(=O)Nc2ccc3c(c2)OCCO3)c1	12.6µM*	3.98µM*	-79.2%[10.9 µM]	?
CCc1ccc(-c2nc(CN3CCC(C(=O)NCCN(CC)c4ccccc4)CC3)c(C)o2)cc1	-0.9%	-4.2%	?	1.2%
CC(C)Nc1ncnc2c1cnn2-c1ccccc1	12.6µM*	?	-41.0%	?
CCOC(=O)c1c(C)c(C(=O)Nc2ccc3c(c2)OCO3)c(C)n1C	4.0%	0.1%	-7.1%	2.7%
CC(=O)c1ccc(NC(=O)Cn2nc(C(F)(F)F)c3c2CCCC3)cc1	-2.3%	-6.8%	-5.9%[10.9 µM]	?
Oc1cccc(C(Nc2ccccn2)c2ccc3cccnc3c2O)c1Cl (centres undefined)	2.2%	7.94µM*	-21.6%[10.9 µM]	?
CCc1cccc(NC(=O)c2ccc3c(=O)n4nc(Nc5ccccc5OC)sc4nc3c2)c1	3.16µM*	5.01µM*	-17.8%[10.9 µM]	-0.3%

Screening results as filed in PubChem.
